# Measurements taken from PubChem BioAssay (NCI).
# About 79,000 compounds went through this panel and 15% of them were active in at least one assay; those are over-represented in the sample as a whole. Values without a mark were called inactive. The source made the active and inactive calls. Cut-off read from the data, not from the text of the source: active = growth inhibition above about 70%; inactive = the rest.
# Experiments:
# [1] = NCI Yeast Anticancer Drug Screen. Data for the rad52 strain (AID 147);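 note: 0% = growth of vehicle-treated control cultures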; conditions: S. cerevisiae rad52 mutant growth inhibition, hits give high values
# Summary of the method: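 Growth of repair-deficient yeast cells was compared between compound-treated and vehicle-treated cultures to give percent inhibition.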
# [2] = NCI Yeast Anticancer Drug Screen. Data for the rad50EPP+ strain (AID 151);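 note: 0% = growth of vehicle-treated control cultures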; conditions: S. cerevisiae rad50 mutant strain, hits give high values
# Summary of the method: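 Measured: growth inhibition of rad50EPP+ yeast. Reference: vehicle-treated controls. Screen uses strains with defined genetic alterations in DNA damage repair or cell cycle control.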
# [3] = NCI Yeast Anticancer Drug Screen. Data for the mgt1 strain (AID 153); conditions: S. cerevisiae mgt1 mutant growth inhibition, hits give high values
# Summary of the method: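 Compounds were applied to mgt1 mutant yeast, and growth was then compared against vehicle-treated control cultures to give percent inhibition.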
# [4] = NCI Yeast Anticancer Drug Screen. Data for the rad50 strain (AID 155);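 note: 0% = growth of vehicle-only cultures of the same strain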; conditions: S. cerevisiae rad50 strain growth inhibition, hits give high values
# Summary of the method: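 DNA repair mutant yeast, compound exposure, growth read-out; inhibition is taken relative to vehicle.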
# [5] = NCI Yeast Anticancer Drug Screen. Data for the mec2-1 strain (AID 157); conditions: S. cerevisiae mec2-1 strain, hits give high values
# Summary of the method: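 Compounds were applied to mec2-1 yeast cells. Their growth was then compared with that of vehicle-treated cultures to give growth inhibition.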
# [6] = NCI Yeast Anticancer Drug Screen. Data for the rad14 strain (AID 159);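 note: 0% = growth of vehicle-treated control cultures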; conditions: S. cerevisiae rad14 strain growth inhibition, hits give high values
# Summary of the method: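 DNA repair-defective yeast, compound-exposed; % growth inhibition derived by comparison with vehicle-treated controls.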
# [7] = NCI Yeast Anticancer Drug Screen. Data for the sgs1 mgt1 strain (AID 161);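 note: 0% = growth of cultures given vehicle only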; conditions: S. cerevisiae sgs1 mgt1 strain, hits give high values
# Summary of the method: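 This yeast growth screen uses a strain with defined DNA-repair lesions; compound-treated growth is compared with vehicle-treated growth.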
# [8] = NCI Yeast Anticancer Drug Screen. Data for the CLN2oe strain (AID 163);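 note: 0% = growth of vehicle-only control cultures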; conditions: S. cerevisiae CLN2oe strain, hits give high values
# Summary of the method: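 Cells of an engineered yeast line with disturbed cell-cycle regulation are treated with compound. Inhibition of growth is then calculated relative to the vehicle-treated reference.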
# [9] = NCI Yeast Anticancer Drug Screen. Data for the cln2 rad14 strain (AID 165);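 note: 0% = growth equal to vehicle treated cultures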; conditions: S. cerevisiae cln2 rad14 strain, hits give high values
# Summary of the method: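 Strain: cln2 rad14 yeast, altered in cell cycle control and DNA damage repair. Read-out: growth inhibition vs vehicle.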
# [10] = NCI Yeast Anticancer Drug Screen. Data for the bub3 strain (AID 167); conditions: S. cerevisiae bub3 mutant strain, hits give high values
# Summary of the method: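 In this screen, a yeast mutant lacking normal mitotic checkpoint function is challenged with compound. Relative growth versus vehicle gives the inhibition value.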
# [11] = NCI Yeast Anticancer Drug Screen. Data for the wt2 strain (AID 169);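 note: 0% = growth of vehicle-treated yeast cultures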; conditions: S. cerevisiae wt2 strain growth inhibition, hits give high values
# Summary of the method: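 Growth of compound-treated yeast is measured and expressed as inhibition relative to vehicle-only controls.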
# [12] = NCI Yeast Anticancer Drug Screen. Data for the mlh1 strain (AID 171);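 note: 0% = growth of vehicle-treated control cultures of the same strain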; conditions: S. cerevisiae mlh1 strain growth inhibition, hits give high values
# Summary of the method: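 Test agents were incubated with yeast bearing a defined DNA damage repair or cell cycle control alteration; values are growth inhibition normalised to vehicle-treated cultures.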
# [13] = NCI Yeast Anticancer Drug Screen. Data for the sgs1 strain (AID 173);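 note: 0% = growth of vehicle-only control cultures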; conditions: S. cerevisiae sgs1 mutant, hits give high values
# Summary of the method: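 Strain with an altered DNA repair or cell cycle pathway exposed to compound. Growth then measured. Value = inhibition versus vehicle control.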
# [14] = NCI Yeast Anticancer Drug Screen. Data for the mlh1 rad18 strain (AID 175); conditions: S. cerevisiae mlh1 rad18 strain growth inhibition, hits give high values
# Summary of the method: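 A repair-deficient yeast strain is exposed to test compound, and growth is scored relative to vehicle-treated controls.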
# [15] = NCI Yeast Anticancer Drug Screen. Data for the rad18 strain (AID 177); conditions: S. cerevisiae rad18 mutant growth inhibition, hits give high values
# Summary of the method: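 DNA-repair-defective yeast; compound treatment; growth inhibition scored against vehicle.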
# [16] = at 5.0 µM (retest, dose inferred, filed as 0.5)
# [17] = at 50.0 µM (retest, dose inferred, filed as 5.0)
smiles,measurement,setting,value
O=C1Oc2ccccc2C(=O)/C1=C/N1C(=O)N/C(=C\c2ccccc2Br)C1=O,growth inhibition,[1]; at 1.2 µM,1%
same,growth inhibition,[1]; at 3.7 µM,4%
same,growth inhibition,[1]; at 11.0 µM,13%
same,growth inhibition,[1]; at 33.0 µM,43%
same,growth inhibition,[1]; at 100.0 µM,91% (active)
same,growth inhibition,[2]; at 1.2 µM,-2%
same,growth inhibition,[2]; at 3.7 µM,1%
same,growth inhibition,[2]; at 11.0 µM,6%
same,growth inhibition,[2]; at 33.0 µM,21%
same,growth inhibition,[2]; at 100.0 µM,57%
same,growth inhibition,[3]; at 1.2 µM,0%
same,growth inhibition,[3]; at 3.7 µM,1%
same,growth inhibition,[3]; at 11.0 µM,7%
same,growth inhibition,[3]; at 33.0 µM,25%
same,growth inhibition,[3]; at 100.0 µM,96% (active)
same,growth inhibition,[4]; at 1.2 µM,-2%
same,growth inhibition,[4]; at 3.7 µM,-11%
same,growth inhibition,[4]; [16],-6%
same,growth inhibition,[4]; at 11.0 µM,-3%
same,growth inhibition,[4]; at 33.0 µM,40%
same,growth inhibition,[4]; [17],54%
same,growth inhibition,[4]; at 50.0 µM,91.9% (active)
same,growth inhibition,[4]; at 100.0 µM,95% (active)
same,growth inhibition,[5]; at 1.2 µM,1%
same,growth inhibition,[5]; at 3.7 µM,1%
same,growth inhibition,[5]; [16],-15%
same,growth inhibition,[5]; at 11.0 µM,7%
same,growth inhibition,[5]; at 33.0 µM,27%
same,growth inhibition,[5]; [17],5%
same,growth inhibition,[5]; at 50.0 µM,56.1%
same,growth inhibition,[5]; at 100.0 µM,86% (active)
same,growth inhibition,[6]; at 1.2 µM,1%
same,growth inhibition,[6]; at 3.7 µM,2%
same,growth inhibition,[6]; at 11.0 µM,13%
same,growth inhibition,[6]; at 33.0 µM,59%
same,growth inhibition,[6]; at 100.0 µM,97% (active)
same,growth inhibition,[7]; [16],-3%
same,growth inhibition,[7]; [17],17%
same,growth inhibition,[7]; at 50.0 µM,89.7% (active)
same,growth inhibition,[8]; at 1.2 µM,-3%
same,growth inhibition,[8]; at 3.7 µM,4%
same,growth inhibition,[8]; at 11.0 µM,14%
same,growth inhibition,[8]; at 33.0 µM,33%
same,growth inhibition,[8]; at 100.0 µM,56%
same,growth inhibition,[9]; [16],15%
same,growth inhibition,[9]; [17],13%
same,growth inhibition,[9]; at 50.0 µM,39.5%
same,growth inhibition,[10]; at 1.2 µM,0%
same,growth inhibition,[10]; at 3.7 µM,-1%
same,growth inhibition,[10]; [16],7%
same,growth inhibition,[10]; at 11.0 µM,6%
same,growth inhibition,[10]; at 33.0 µM,29%
same,growth inhibition,[10]; [17],33%
same,growth inhibition,[10]; at 50.0 µM,94.5% (active)
same,growth inhibition,[10]; at 100.0 µM,83% (active)
same,growth inhibition,[11]; at 1.2 µM,1%
same,growth inhibition,[11]; at 3.7 µM,2%
same,growth inhibition,[11]; at 11.0 µM,6%
same,growth inhibition,[11]; at 33.0 µM,33%
same,growth inhibition,[11]; at 100.0 µM,96% (active)
same,growth inhibition,[12]; at 1.2 µM,0%
same,growth inhibition,[12]; at 3.7 µM,5%
same,growth inhibition,[12]; at 11.0 µM,12%
same,growth inhibition,[12]; at 33.0 µM,43%
same,growth inhibition,[12]; at 100.0 µM,97% (active)
same,growth inhibition,[13]; at 1.2 µM,2%
same,growth inhibition,[13]; at 3.7 µM,5%
same,growth inhibition,[13]; at 11.0 µM,14%
same,growth inhibition,[13]; at 33.0 µM,54%
same,growth inhibition,[13]; at 100.0 µM,96% (active)
same,growth inhibition,[14]; [16],4%
same,growth inhibition,[14]; [17],52%
same,growth inhibition,[14]; at 50.0 µM,95.5% (active)
same,growth inhibition,[15]; at 1.2 µM,-1%
same,growth inhibition,[15]; at 3.7 µM,1%
same,growth inhibition,[15]; at 11.0 µM,6%
same,growth inhibition,[15]; at 33.0 µM,51%
same,growth inhibition,[15]; at 100.0 µM,94% (active)
